Sfp PPTase inh: inhibitors of Bacillus subtilis Sfp phosphopantetheinyl transferase. Q9F4F7. Biochemical Sfp PPTase activity, qHTS. Potency, µM, usual class: inhibitors. 310,000 compounds, 3.5% hits. AID 1490;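 note: the enzyme is Sfp with the accession as filed and its product quenches rhodamine fluorescence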
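Buffer: 50 mM Hepes-Na pH 7.6, 10 mM MgCl2, 0.01% Nonidet P-40, 0.01% BSA. Enzyme 15 nM, pre-exposed to compound 15 min; substrates then added and fluorescence change tracked over 30 min.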
Mm-Cpn inhibitor: M. maripaludis TRiC chaperonin inhibition; purified Mm-Cpn ATPase, ADP Transcreener TR-FRET; Potency, µM (doses to about 76.9 µM), usual class: inhibitors; 330,000 compounds, 0.031% hits; note: nearly all actives have a fitted effect of over 80% in size
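TR-FRET (320 nm excitation; 590 and 665 nm emission) reports ADP made from 10 uM ATP by 25 nM enzyme; compounds were preincubated 10 min, reaction run 30 min, both at 37°C.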
G9a block: inhibitors of human histone lysine methyltransferase G9a | G9a H3K9 monomethylation, AlphaScreen, 2 h | 350,000 compounds, 8.8% hits | Potency, µM (highest dose often 102 µM), actives largely listed as inhibitors; note: nearly all actives have a fitted effect of over 75% in size
Target sequence (Q96KQ7 913-1193 limits assumed): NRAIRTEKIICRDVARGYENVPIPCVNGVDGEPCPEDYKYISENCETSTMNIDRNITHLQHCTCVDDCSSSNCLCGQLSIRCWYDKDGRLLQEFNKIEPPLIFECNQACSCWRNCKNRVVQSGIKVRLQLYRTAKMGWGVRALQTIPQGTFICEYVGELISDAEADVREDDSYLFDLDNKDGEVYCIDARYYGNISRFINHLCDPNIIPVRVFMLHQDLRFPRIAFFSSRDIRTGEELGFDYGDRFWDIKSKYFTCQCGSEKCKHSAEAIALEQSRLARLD
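Readings reflect AlphaScreen signal from monomethyl-H3K9 antibody detection. HMT at 20 nM; substrate b-H3K9 500 nM; cofactor SAM 20 uM; 2 h RT reaction; compounds tested as titrations in qHTS with 15 min preincubation.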
VDR inhibitor: blocks the human vitamin D receptor | 400,000 compounds, 0.93% hits | AID 504847 | VDR-SRC2-3 peptide fluorescence polarization, 2 h | P11473 | Potency, µM, actives largely listed as inhibitors
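Measured by FP: displacement of SRC2-3 coactivator peptide from VDR by library compounds, following a two-hour ambient incubation.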
PLK1 PBD block: inhibitors of human PLK1 polo-box domain binding | P53350 | Plk1 PBD binding of FITC phosphopeptide, fluorescence polarization | Potency, µM, usual class: inhibitors | 360,000 compounds, 2.8% hits | AID 720504; note: series mostly up to about 57 µM; nearly all actives have a fitted effect of over 65% in size
CCT modulator: changes cytosolic chaperonin activity; purified chaperonin ATPase assay, HTRF ADP detection, 30 min; activity change, % (test concentration not listed), hits read low; 360,000 compounds, 0.3% hits; AID 651819; in the data active = activity change below about -30%
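TRiC (40 or 20 nM final, by batch activity) in 30 mM Tris pH 7.4, 100 mM KCl, 5 mM MgCl2, 1 mM DTT was treated with compound at 76 uM single dose, then 10 uM ATP, 30 min at 37 °C. ADP was read by HTRF Transcreener.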
Numbers stand for hits; - = inactive; ? = inconclusive; . = not tested or not shown; [ ] = remark or other dose. A selection: hits, their analogues and other compounds. The true share with any hit is near 10%. Unless noted, calls come from the whole dose curve; as a rule, active = well fitted curve in the direction sought with a large enough effect; inconclusive = small, poorly fitted or top-dose-only effect, or another doubt; inactive = no such curve, though single readings can be large; an effect the other way counts as inactive or inconclusive.

SMILES	Sfp PPTase inh	Mm-Cpn inhibitor	G9a block	VDR inhibitor	PLK1 PBD block	CCT modulator
CC1=C(C#N)c2nc(N)c(C#N)c(C)c2/C1=C\c1ccc(OCC(=O)O)c(Cl)c1	?	-	22µM	-	8.4µM	-
COc1ccc(O[C@H]2C=C[C@@H](c3ccccc3)O[C@@H]2CO/N=C(\C)CCC(=O)OC[C@H]2O[C@H](c3ccccc3)C=C[C@@H]2Oc2ccc(OC)cc2)cc1	-	-	45µM	.	.	.
CCN(c1ccccc1)c1nnc(NC(=O)Nc2ccccc2F)s1	.	.	-	-	.	.
Cc1cc(O)c2c(c1O)C(=O)[C@]13C(=C2O)C(=O)[C@@H]2[C@@H](O)[C@H]1[C@@H]1[C@H](O)[C@H]3C(=O)C3=C(O)c4c(O)cc(C)c(O)c4C(=O)[C@]312	.	-	.	-	30µM	-
Cc1cc2nc(-c3ccc(OCc4ccccc4)cc3)cc(C(F)(F)F)n2n1	.	.	-	-	.	.
Cc1ccc(S(=O)(=O)N2CC=C(C(=O)NC3CCCC3)CC2)cc1	-	-	?	?	26.7µM	-
OC(CNCCNc1ncccc1C(F)(F)F)COc1ccc(F)cc1 (configuration not stated)	-	-	-	-	-	-
CCc1nn(-c2ccccc2)c2c1-c1cc(OC)c(OC)cc1C1(N2)C(=O)Nc2ccccc21 (configuration not stated)	-	-	79µM	-	-	-
Cc1ccc(C(C)C)c(OCC(=O)Nc2ccc(S(=O)(=O)Nc3onc(C)c3C)cc2)c1	.	.	-	-	.	.
O=C(NC(Nc1nc2ccc([N+](=O)[O-])cc2s1)(C(F)(F)F)C(F)(F)F)c1ccccc1Cl	-	-	79µM	-	-	-
Cc1ccc(S(=O)(=O)c2ccc([N+](=O)[O-])cn2)cc1	?	-	40µM	25µM	?	-
CCCCn1c(N)c(S(=O)(=O)c2ccc(C)cc2)c2nc3ccccc3nc21	-	-	?	-	-	-
Clc1ncc(C#Cc2ccccc2)c2ncncc12	.	.	.	28µM	.	.
CCCC[C@@H]1Cc2[nH][nH]c(=O)c2[C@H](c2ccc(C(C)C)cc2)O1	.	.	.	.	9.5µM	-
O=C1C(=O)N(CCc2c[nH]c3ccccc23)C(c2cccnc2)/C1=C(/O)c1ccccc1 (configuration not stated)	-	-	50µM	.	.	.
COC(=O)N[C@@H](c1cccc(F)c1)[C@@H](C)[N+](=O)[O-]	-	.	.	-	.	.
O=C(CC(c1ccccc1)c1ccccc1)Nc1ccc(O)cc1	-	-	.	-	-	-
COc1cccc(C2Nc3c(F)cc(Br)cc3C3C=CCC32)c1OC (configuration not stated)	-	-	-	-	-	-
Cc1ccc(Nc2nnc(SCC(=O)NCCN3C(=O)CSC3=O)s2)cc1C	-	-	28µM	-	-	-
COc1cc(NC(=O)CCc2c(C)nc3c(-c4ccc(F)cc4)c(C)nn3c2C)cc(OC)c1OC	.	.	-	-	.	.
CCN1C(=O)/C(=C2\SC(=S)N(CC3CCCO3)C2=O)c2ccccc21 (configuration not stated)	-	-	4µM	.	.	.
Cc1ccc(C)c(CNC(=O)c2ccc3c(c2)nc2n3CCC(C)C2)c1 (configuration not stated)	.	.	-	-	.	.
COC(=O)c1nn(-c2ccc(OC)cc2)c(=O)cc1Sc1ccc(C)cc1	-	-	-	-	-	-
COc1ccc(CCNC(=O)Cn2cc(S(=O)(=O)Cc3cccc(Cl)c3)c3ccccc32)cc1OC	.	.	-	-	.	.
CCN1CCN(CCOc2cccc(Cl)c2Cl)CC1	50µM	-	.	-	-	-
SMILES	Sfp PPTase inh	Mm-Cpn inhibitor	G9a block	VDR inhibitor	PLK1 PBD block	CCT modulator
CCc1ccc(CNC(=O)C(CC)n2ccc3cc(S(=O)(=O)N4CCCCC4)ccc32)cc1 (configuration not stated)	.	.	-	-	.	.
Cc1c(/C=N/NC(=O)CNc2ccccc2)c2ccccn2c1C(=O)c1ccncc1	-	-	45µM	-	-	-
O=C(COC(=O)/C=C/c1ccco1)NCc1ccccc1	-	-	?	-	-	-
CCOC(=O)c1cc(S(=O)(=O)Nc2ccccc2OCC)[nH]n1	.	.	8.9µM	-	.	.
O=C(NCC1CCCO1)c1c[nH]c2ccc(S(=O)(=O)Nc3ccc(F)cc3F)cc2c1=O (configuration not stated)	.	.	-	-	.	.
O=C(O)c1cc(S(=O)(=O)N2CCOCC2)ccc1N1CCCCC1	-	-	-	-	-	-
Cn1c2ccccc2c2ncn(Cc3ccco3)c(=O)c21	-	-	-	-	-	-
O=C(CSc1nc(-c2ccccc2)nc2ccc(F)cc12)Nc1cccc(C(=O)O)c1	-	-	71µM	-	-	-
CC(C)CCNC(=O)Nc1cc(C(=O)NCc2cccc(F)c2)ccc1N1CCCC1	.	.	-	-	.	.
Cc1ccc(N/N=C/c2c(O)cc(C)oc2=O)cc1	56µM	-	?	-	-	-
CC(=O)c1ccc(N2CCN(c3ccc4cc(S(=O)(=O)N5CCC(C)CC5)ccc4n3)CC2)cc1	-	-	18µM	-	-	-
Cc1ccc(S(=O)(=O)N2C(=O)[C@@H]3Cc4ccccc4CN3C2=O)cc1	-	-	40µM	-	-	-
COc1ccc(-c2nnc3ccc(SC(C(C)=O)C(C)=O)nn23)cc1OC	-	-	2.24µM	-	-	-
Clc1ccccc1CSc1nnc(-c2ccccn2)n1Cc1ccco1	56.2µM	-	?	?	-	-
COc1cccc(Nc2ncc3nc(-c4cn(C)c5ccccc45)c(=O)n(C[C@H]4CCCO4)c3n2)c1	-	.	-[0.501 µM]	-	.	.
CCOC(=O)Cc1csc(NC(=O)/C=C/c2ccco2)n1	71µM	-	50µM	-	-	-
CCOc1ccccc1CNC(=O)CCn1c(=O)c2cccn2c2ccc(F)cc21	.	.	-	-	.	.
O=C(O)/C=C\C(=O)Nc1ccccc1C(=O)N1CCN(c2ccc(Cl)cc2)CC1	-	-	-[2.33 µM]	-	-	-
O=C(O)C(Cc1c[nH]c2ccccc12)N1C(=O)C2C3c4ccccc4C(c4ccccc43)[C@@H]2C1=O (some centres not stated)	-	-	50.1µM	-	-	-
Brc1ccc(C2=Nn3c(Cn4nnc5ccccc54)nnc3SC2)cc1	28µM	-	.	?	12µM	-
CCOc1ccc(CCNC(=O)c2ccc3c(c2)N(Cc2ccccc2F)C(=O)c2ccccc2S3=O)cc1OCC (configuration not stated)	.	.	-	-	.	.
O=c1cc(-c2ccc(C3CCCCC3)cc2)[nH][nH]1	-	-	-	-	23.8µM	-
CCc1cc(=O)oc2c3c(c(Cl)cc12)OCN(Cc1cccc(OC)c1)C3	.	.	-	-	.	.

Compound activity as filed in PubChem BioAssay.
